Data on 23 molecules can be found in PubChem BioAssay AID624093 (National Center for Advancing Translational Sciences (NCATS), 2012).

Records with an inconclusive call do not appear. A number with no mark means an inactive call. Calls of active or inactive are those of the source. Calls come from the whole dose curve; as a rule, active = well fitted inhibition curve with a large enough effect; inconclusive = small, poorly fitted or top-dose-only effect; inactive = flat fitted curve, though single readings scatter.

This experiment deals with Dual specificity tyrosine-phosphorylation-regulated kinase 1A (Homo sapiens) (UniProt Q13627). The experiment can be described thus: Confirmation Assay for Inhibitors of Dyrk1a (Kinase-Glo Assay): KU probe. The conditions noted are these: Kinase-Glo ATP luminescence; series mostly up to 76.9 µM; activity, negative = inhibition: at the top concentration. Summed up: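 Substrate mix (8 uM DYRKtide, 2 uM ATP, pH 7.5 Tris buffer with Mg2+) receives compound, then 5 nM Dyrk1A; after 2 h at room temperature, Kinase-Glo reagent is added and luminescence read.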
On the technique in general: In Kinase-Glo more light means more ATP remaining.
`c1cncc(CNc2ncncc2-c2ccc3c(c2)OCO3)c1`: the Potency was 26 µM (active).
As for `Clc1ccc(CNc2ccnc(-c3ccc4[nH]ncc4c3)n2)cc1Cl`, the Potency is 4.63 µM (active).
The same measure, in the same setting: to `Cc1csc(CN(C)c2ncnc3ccc(-c4ccc5c(c4)OCO5)cc23)n1` belongs 0.0232 µM (active); to `Cc1csc(CNc2ncnc3ccc(-c4ccc(C(=O)O)o4)cc23)n1`, 23.2 µM (active).
As to `c1cc(-c2ccoc2)nc(-c2ccc3c(c2)OCO3)n1`, the Potency is 29.2 µM (active).
Turning to `Clc1cc(CNc2ccnc(-c3ccc4c(c3)OCO4)n2)ccn1`, the Potency is 23.2 µM (active).
Consider `N#Cc1cccc(-c2ncccn2)c1`, for which the “activity, negative = inhibition” value was -13.2%.
As to `CCCNc1ncnc2ccc(-c3ccc4c(c3)OCO4)cc12`, the Potency is 0.116 µM (active).
On to `Brc1ccc(CNc2ccnc(-c3ccc4c(c3)OCO4)n2)cc1Br`, for which the “activity, negative = inhibition” value was -10.1%.
For `Clc1cc(Cl)cc(CNc2ncncc2-c2ccc3c(c2)OCO3)c1`, the Potency was 2.6 µM (active).
As for `Cc1c(-c2ccnc(NCc3cccnc3)n2)sc(=O)n1C`, the Potency is 0.146 µM (active).
On to `Brc1cc(Br)cc(CNc2nccc(-c3ccc4c(c3)OCO4)n2)c1`, for which the Potency was 0.0733 µM (active).
For the molecule `Cc1csc(CNc2ncnc3ccc(-c4ccc(CO)o4)cc23)n1`, the Potency was 10.4 µM (active).
For the molecule `O=c1cnc2cnc(Nc3ccccc3)nc2n1CCc1ccccc1`, the Potency is 0.292 µM (active).
`CCNC(=O)c1ccc(-c2ccc3ncnc(NCC4CCCO4)c3c2)o1` (stereo not drawn): the Potency is 2.6 µM (active).
`COc1ccc(-c2nccc(NCc3ccc(C)cc3)n2)cc1`: the “activity, negative = inhibition” value is -10.8%.
Take `Brc1ccc(CNc2nccc(-c3ccc4c(c3)OCO4)n2)cc1Br`: the Potency was 0.823 µM (active).
On the same count and under the same terms, under `c1nc(NCC2CCCC2)c2cc(-c3ccc4c(c3)OCO4)ccc2n1` stands 0.0654 µM (active).
With `COc1cccc(-c2ccnc(NCc3ccc(Cl)c(Cl)c3)n2)c1`, the Potency is 5.82 µM (active).
On to `Cc1ccc(CNc2ccnc(-c3ccc4c(c3)OCO4)n2)cc1`, for which the “activity, negative = inhibition” value is -13.7%.
Regarding `COc1ccc(CNc2ccnc(-c3ccc(N(C)C)cc3)n2)cc1`, the “activity, negative = inhibition” value is -1.18%.
As for `c1nc(NCCc2cnc[nH]2)c2cc(-c3ccc4c(c3)OCO4)ccc2n1`, the Potency was 0.328 µM (active).
For `Clc1cc(Cl)cc(CNc2ccnc(-c3ccc4c(c3)OCO4)n2)c1`, the “activity, negative = inhibition” value was -17.3%.
